# According to PubChem BioAssay (NCI):
# This is part of a sample that, as a whole, favours compounds with a hit. Of some 83,000 tested, about 20% had one in any assay.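 Single-dose data. Exposure time 48 hours. Values below 10 considered active.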 Unmarked numbers belong to inactive results. The source made the active and inactive calls.
# Experiments:
# Test in all cases: NCI-60 one-dose screen, 48 h (100 = growth as untreated, 0 = no growth, -100 = all killed)
# HCT-15 colon = details: 10 µM unless noted
# HT29 colon = details: 10 µM unless noted
# SNB-75 CNS = details: 10 µM unless noted
# SNB-19 CNS = details: 10 µM unless noted
# U251 CNS = details: 10 µM unless noted
# PC-3 prostate = details: 10 µM unless noted
# SK-MEL-5 melanoma = details: 10 µM unless noted
# UACC-62 melanoma = details: 10 µM unless noted
# LOX IMVI melanoma = details: 10 µM unless noted
# SK-MEL-28 melanoma = details: 10 µM unless noted
# EKVX NSCLC = details: 10 µM unless noted
# SN12C renal = details: 10 µM unless noted
# UO-31 renal = details: 10 µM unless noted
# TK-10 renal = details: 10 µM unless noted
# ACHN renal = details: 10 µM unless noted
# CAKI-1 renal = details: 10 µM unless noted
# A498 renal = details: 10 µM unless noted
# CCRF-CEM leukemia = details: 10 µM unless noted
# MOLT-4 leukemia = details: 10 µM unless noted
# SK-MEL-2 melanoma = details: 10 µM
Compound,growth (HCT-15 colon),growth (HT29 colon),growth (SNB-75 CNS),growth (SNB-19 CNS),growth (U251 CNS),growth (PC-3 prostate),growth (SK-MEL-5 melanoma),growth (UACC-62 melanoma),growth (LOX IMVI melanoma),growth (SK-MEL-28 melanoma),growth (EKVX NSCLC),growth (SN12C renal),growth (UO-31 renal),growth (TK-10 renal),growth (ACHN renal),growth (CAKI-1 renal),growth (A498 renal),growth (CCRF-CEM leukemia),growth (MOLT-4 leukemia),growth (SK-MEL-2 melanoma)
Cc1cn(-c2cc(NC(=O)c3ccc(C)c(Nc4nccc(-c5cnccn5)n4)c3)cc(C(F)(F)F)c2)cn1,82%,19.7%,88.2%,74.5%,39.8%,60.3%,57.9%,26.4%,63.3%,31.3%,107%,56.5%,62.9%,102%,83.7%,97.6%,106%,60.5%,52.6%,
Cc1[nH]n(C(N)=S)c(=O)c1N=Nc1ccc(S(=O)(=O)Nc2ccncn2)cc1,113%,105%,73.7%,99.8%,113%,77.1%,94.6%,101%,87.4%,98.9%,120%,97.6%,84.6%,126%,106%,155%,87.4%,-34.3% (active),106%,
CNC(=O)c1cc(COc2nnc(Nc3ccc(Cl)cc3)c3ccoc23)ccn1,70.1%,71%,-39.3% (active),19.6%,15.1%,34.5%,-0.858% (active),47.8%,15.5%,52.5%,56.7%,38.9%,-3.27% (active),33%,23.4%,28.2%,62.6%,98.2%,73.6%,
CC(N)C(Cc1ccccc1)c1ccc(Cl)cc1 (centres undefined),101%,76.8%,70.4%,92%,86.4%,68%,93.3%,93.2%,90.1%,96.7%,91.6%,,,89.5%,97%,79.1%,,,76.4%,96.7%
O=C(Nc1cccc(Cl)c1)Nc1ncc(CCNc2ncnc3ccsc23)s1,22.9%,19.7%,25.6%,64.9%,38.4%,8.62% (active),-52% (active),-24.7% (active),16.4%,33.5%,34.5%,53.7%,27.5%,28.9%,26.8%,21.7%,29.3%,10.1%,-4.94% (active),
CO[C@H]1C[C@@H]2CC[C@@H](C)[C@@](O)(O2)C(=O)C(=O)N2CCCC[C@H]2C(=O)O[C@H]([C@H](C)C[C@@H]2CC[C@@H](OCCO)[C@H](OC)C2)CC(=O)[C@H](C)/C=C(\C)[C@@H](O)[C@H](OC)C(=O)[C@H](C)C[C@H](C)\C=C/C=C/C=C/1C,53.9%,44.1%,20.8%,49.5%,42.7%,44.3%,63.5%,40.8%,40.3%,44%,54.9%,54.3%,16.6%,63.8%,48.6%,47.6%,25.8%,35%,33.3%,
Cc1cccc(Cl)c1NC(=O)c1cnc(Nc2cc(N3CCOCC3)cc(N3CCOCC3)c2)s1,22.2%,-10.2% (active),-43.3% (active),47.4%,54.6%,45.7%,65.1%,41.6%,-71.8% (active),63.6%,33.1%,30%,-0.169% (active),-65.2% (active),-7.5% (active),-37.8% (active),-22.6% (active),63.2%,27.8%,
C=CC(=O)N1CCC(Oc2cc3c(Nc4ccc(Cl)c(Cl)c4F)ncnc3cc2OC)CC1,21.2%,-16.4% (active),-18.4% (active),32.4%,32.8%,14.2%,18.7%,20.7%,-66.1% (active),63.3%,18.7%,15.8%,-31.6% (active),-7.41% (active),-3.88% (active),-34.2% (active),-69.8% (active),20.9%,-10.5% (active),
